# Data from PubChem BioAssay.
# Values without a mark were called inactive. Active and inactive are the calls of the source.
# Assay: change in splice reporter luminescence, either direction, cell-based, HEK293, spliceosome inhibition project, primary screen (AID 1101);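 note: HEK293 cells carrying a splicing-competent luciferase reporter gene; test concentration not given here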
# Settings: HEK293 splicing luciferase reporter, 24 h, higher = more signal, called active from +8 up or from −8 down
row,Structure (SMILES),z-score
1,CC(C)(C)OC(=O)CC[C@]1(C(=O)NCCN2CCOCC2)N=C(c2ccc(OCCCO)cc2)O[C@H]1c1ccccc1,0.66
2,C=CC[C@@]12N=C(c3ccc(OCCCO)cc3)O[C@@H]1c1ccccc1N(CCS(=O)(=O)c1ccccc1)C2=O,-2.49
3,CCOC(=O)C[C@H]1[C@H](OC(=O)c2ccccc2-c2ccccc2)[C@@H](NC(=O)CC(C)C)c2cc(OCCCO)ccc2N1C(=O)c1ccc2ccccc2n1,-0.263
4,COc1ccc(C(O)C2C=CC3C(=O)N(c4ccccc4)C(=O)C3N2Nc2ccccc2)cc1OCc1ccccc1 (stereo not given),0.161
5,NCCCCCNC(=O)[C@@H]1C[C@@H]2C(=O)N[C@@H](CCCCN)C(=O)N2[C@@H]1c1cccc(OCCO)c1,-0.107
6,CCCCC(CC)C(O)C1C=CC2C(=O)N(c3ccccc3)C(=O)C2N1Nc1ccc([N+](=O)[O-])cc1 (stereo not given),0.63
7,CC(C)(C)OC(=O)CC[C@]1(C(=O)O)N=C(c2ccc(OCCCO)cc2)O[C@H]1c1ccccc1CN=[N+]=[N-],0.325
8,C=C(/C(=C/C[C@@H](OC(=O)c1ccncc1)c1ccccc1OCCO)c1cc(C(=O)OC)ccc1OC)C(C)C,-1.25
9,O=C1O[C@@H](c2ccccc2)[C@@H](c2ccccc2)N2[C@@H](c3ccccc3OCCO)[C@]3(C(=O)Nc4ccccc43)[C@@H](C(=O)NC[C@H](O)c3ccccc3)[C@H]12,-1.66
10,COCCOC(=O)N1C(=O)[C@@]2(c3cc(C#CC4(O)CCCCCC4)ccc31)[C@H](c1ccccc1OCCO)N1[C@H](c3ccccc3)[C@H](c3ccccc3)OC(=O)[C@H]1[C@@H]2C(N)=O,-0.349
11,O=c1cccc(-c2cccc(Cl)c2)o1,0.269
12,COCCOC(=O)N1C(=O)[C@@]2(c3cc(C#CC4=CCCCC4)ccc31)[C@H](C(=O)N1CCN(c3ncccn3)CC1)[C@H]1C(=O)O[C@H](c3ccccc3)[C@H](c3ccccc3)N1[C@@H]2c1ccc(O)cc1,0.345
13,COCC(=C=CC[C@H](O)c1ccc(OCCO)cc1)C[C@H](O)COCc1ccccc1,-1.11
14,C=C[C@@H](COC(C)=O)NS(=O)(=O)c1ccc(Br)cc1,23.4 (active)
15,O=C1C2C=CC(C(O)c3cc(C(F)(F)F)cc(C(F)(F)F)c3)N(Nc3ccc([N+](=O)[O-])cc3)C2C(=O)N1c1ccccc1 (stereo not given),0.765
16,CC(=O)NCCCC[C@@H]1NC(=O)[C@@H]2C[C@H](C(=O)O)[C@H](c3ccc(O)cc3)N2C1=O,-0.905
17,COCCOC(=O)N1C(=O)[C@@]2(c3cc(C#CC4=CCCCC4)ccc31)[C@H](c1ccc(O)cc1)N1[C@H](c3ccccc3)[C@H](c3ccccc3)OC(=O)[C@H]1[C@@H]2C(=O)Nc1nc2ccccc2s1,0.51
18,CC(C)CNC(=O)[C@@H]1c2ccccc2C(=O)N(Cc2cc(F)cc(C(F)(F)F)c2)[C@H]1c1ccc(CO)cc1,-0.621

row,Structure (SMILES),z-score
1,C=C(C(=O)CC[C@H](OC(C)=O)c1cccc(OCCO)c1)C(C)C,0.143
2,O=C1O[C@@H](c2ccccc2)[C@@H](c2ccccc2)N2[C@@H](c3ccc(O)cc3)[C@]3(C(=O)Nc4ccc(C#CCCO)cc43)[C@@H](C(=O)NC[C@H](O)c3ccccc3)[C@H]12,0.0041
3,CCCN1C(=O)[C@]2(Cc3ccccc3)N=C(c3ccc(OCCCO)cc3)O[C@@H]2c2ccccc21,-1.41
4,C[C@H]1C2=C3C(CC[C@H]4C(OCc5ccc(F)cc5C(F)(F)F)OC[C@](C)([C@@H]34)N(C(=O)OC(C)(C)C)C2)C2COC(=O)OCC21 (stereo not given in full),-0.848
5,O=C1c2ccccc2[C@](Cc2ccccc2I)(C(=O)NCCN2CCOCC2)[C@H](c2ccc(CO)cc2)N1Cc1ccccc1,-0.825
6,COC(=O)[C@@]1(Cc2ccc(OC)cc2)[C@H]2c3cc(C(=O)N(C)C)n(Cc4nc5ccccc5[nH]4)c3C[C@H]2CN1C(=O)c1ccccc1,-1.21
7,C[C@]1(C(=O)NC2CC2)c2ccccc2C(=O)N(Cc2ccc(OC(F)(F)F)cc2)[C@H]1c1ccc(CO)cc1,0.765
8,CN(C)CCCNC(=O)[C@@H]1c2ccccc2C(=O)N(CC23CC4CC(CC(C4)C2)C3)[C@H]1c1ccc(CO)cc1,-0.751
9,CC1CC/C=C\[C@H]2OC34C=CCN(C(C)C)C(=O)[C@H]3N(CCCCCO)C(=O)[C@@H]4C2C(=O)O1 (stereo not given in full),-0.356
10,C=CCOC(=O)[C@H]1[C@@H]2C(=O)O[C@@H](c3ccccc3)[C@@H](c3ccccc3)N2[C@@H](c2ccc(OCCOC(=O)[C@H]3C[C@H]4C(=O)N[C@@H](Cc5ccccc5)C(=O)N4[C@H]3c3cccc(OCCO)c3)cc2)[C@]12C(=O)Nc1ccc(I)cc12,0.959
11,CC(C)CN1C(=O)[C@@]2(c3ccc([N+](=O)[O-])cc3)CC(=O)N(CC34CC5CC(CC(C5)C3)C4)[C@@H]2c2ccc(CO)cc21,-0.668
12,C=C(CCCC)/C(=C/C[C@@H](OC(C)=O)c1ccc(CO)o1)c1cc(C(=O)OC)ccc1OC,1.32
13,COC(=O)C1(Cc2ccccc2)C=C2C(=C(C(C)C)C(=O)C2C)CN1 (stereo not given),1.62
14,COc1ccc([Si](C)(C)[C@@H]2[C@@H](CCO)O[C@]3(C(=O)N(Cc4cccc(N5C(=O)c6cccc7cccc5c67)c4)c4ccccc43)[C@H]2C)cc1,-0.665
15,C=CCC(OC(C)=O)[C@@H]1[C@@H](N(Cc2cc3ccccc3o2)C(=O)Cc2ccc(F)cc2)c2cc(OCCCO)ccc2N1C(=O)c1ccc2ccccc2n1 (stereo not given in full),-0.509
16,C=CCOC(=O)[C@@H]1[C@H]2C(=O)O[C@H](c3ccccc3)[C@H](c3ccccc3)N2[C@H](c2ccc(OCCOC(=O)[C@H]3C[C@H]4C(=O)N[C@@H](CCCC[N+](C)(C)C)C(=O)N4[C@H]3c3ccc(O)cc3)cc2)[C@@]12C(=O)Nc1ccc(I)cc12,-0.178
17,[N-]=[N+]=Nc1ccccc1[C@@H]1OC(c2ccc(OCCCO)cc2)=N[C@]1(CCS(=O)(=O)c1ccccc1)C(=O)NCCN1CCOCC1,-0.582
